From PubChem BioAssay
Compounds with a hit are over-represented: about 3.8% of the library has one in this group of screens.
PME-1 Maybr inh = inhibitors of human PME-1 in Maybridge library; Protein phosphatase methylesterase 1 (Homo sapiens), Q9Y570; 16,000 compounds, 0.5% hits; inhibition, % at 9 µM; AID 2291, 2010; recombinant PME-1, FP-Rh probe fluorescence polarization; in the data active = inhibition above about 30%
rat GALR2 agon = agonists of rat galanin receptor 2 (GALR2). 16,000 compounds, 0.5% hits. activation, % at 10 µM. Galanin receptor type 2 (Rattus norvegicus), O08726. AID 833, 2007. cell-based GALR2 agonist screen; in the data active = activation above about 15%
Luminol counter = counter-screen for Nox1 inhibitors: inhibitors of luminol chemiluminescence. HRP/luminol/H2O2 chemiluminescence counterscreen. inhibition, % at 6.7 µM. 16,000 compounds, 0.4% hits; note: reference of the scale not given here
S1P1 agonist = activates the human S1P1 receptor. AID 1044, 2008. Sphingosine 1-phosphate receptor 1 (Homo sapiens), P21453. S1P1 agonist cell-based reporter assay. activation, % at 4.5 µM. 16,000 compounds, 1.5% hits; in the data active = activation above about 80%
Nox1 inhibitor = inhibitors of human NADPH oxidase 1 (Nox1); Q9Y5S8; HT29 cells, luminol chemiluminescence ROS; inhibition, % at 6.7 µM; 16,000 compounds, 0.81% hits; AID 1792, 2009
NOTCH agonist = agonists of NOTCH signaling | 15,000 compounds, 0.4% hits | NOTCH signaling luciferase reporter cells, luminescence | activation, % at 2.5 µM | AID 434982, 2010; in the data active = activation above about 2.2%
* hit, by the source's call; / = no result given. Cut-off read from the data, not from the text of the source, unless noted: active = inhibition above about 75%; inactive = the rest.

SMILES	PME-1 Maybr inh	rat GALR2 agon	Luminol counter	S1P1 agonist	Nox1 inhibitor	NOTCH agonist
N#CC(C#N)=NNc1ccc(C(F)(F)F)cc1	29.9	-13.5	8.2	115.4*	8.5	-1.0
CC(C)C1(O)c2ccccc2-c2ncccc21 (stereo not drawn)	-0.8	-6.5	-2.2	5.5	-23.5	1.2
CC1CCN(CC(=O)Nc2ccc(Cl)cc2C(=O)c2ccccc2Cl)CC1	-1.2	-8.5	-1.1	-17.9	10.0	/
N#CC(C#N)=NNc1ccc(OC(F)(F)F)cc1	0.1	-12.4	13.3	109.5*	17.5	-0.5
